Abs 340nm: compounds absorbing at 340 nm | compound absorbance at 340 nm, fold over control | fold change at 10 µM | 65,000 tested, under 10 active | AID 708;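 active means at 10 µM dose, initial 340 nm absorbance at least 2 fold that of control wells; inactive means change under 2 fold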;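 further: initial absorbance extrapolated from kinetic A340 decline of NADH oxidation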
Spn PMK inh: S. pneumoniae PMK inhibition | purified PMK, PK/LDH-coupled NADH absorbance 340 nm | inhibition, % at 10 µM | 65,000 compounds, 0.49% hits;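 active means top-ranked compounds by inhibition in the single 10 µM screen, taking a fixed number of the strongest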
Fluor 339 460: intrinsic fluorescence of library compounds, ex339/em460 – biochemical, MLSMR library, data from DPM-DC assay, artefact control, profiling panel; compound autofluorescence, ex339/em460 nm, NADH buffer; stronger effect = higher value; 1 = no-compound wells, NADH background; fluorescence fold increase at 10 µM; 65,000 compounds, 5.5% hits; AID 709;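 active means at 10 µM, mean starting fluorescence two-fold or more over control wells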;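 further: signal is the first read of a kinetic run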
NADH enzymes: inhibition of NAD/NADH coupling enzymes, library profiling; IC50, µM (top dose mostly 10 µM); 65,000 compounds, 0.02% hits; coupled PK/LDH NADH assays, four targets;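 active means single-dose screening hits from any of four coupled enzyme assays that gave an IC50 when retested across doses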;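 further: the DPM-DC format reads NADH fluorescence rather than 340 nm absorbance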
MK inhibit: inhibitors of Streptococcus pneumoniae mevalonate kinase; purified MK, PK/LDH-coupled NADH absorbance 340 nm; inhibition, % at 10 µM; 65,000 compounds, 0.48% hits;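 active means ranked among the strongest by inhibition in the single 10 µM screen, a fixed top-ranked set picked for dose follow-up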
DPM-DC inhibit: inhibitors of Streptococcus pneumoniae diphosphomevalonate decarboxylase | calls only at 10 µM | 65,000 compounds, 0.49% hits | purified DPM-DC, PK/LDH coupled NADH fluorescence;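 active means the 320 compounds with the highest percent inhibition in the single-dose primary screen, excluding strongly autofluorescent ones, cut at about 32% in these data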;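 further: kinetic rate of NADH fluorescence loss reporting ADP formed by the decarboxylase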
Large screens that a line does not name were inactive; [ ] = dose if it differs, or a comment. This is a sample that favours compounds with a hit; in the whole collection about 6.8% have one here.

Cc1ccc(N2CCn3c2nc2c3c(=O)n(CCc3ccccc3)c(=O)n2C)cc1	Fluor 339 460 2.39
COc1ccc(CNc2oc(C)nc2C#N)cc1	none
c1ccc(-n2nc3c(ccc4cnnc43)[nH]2)cc1	Fluor 339 460 4 (not shown: DPM-DC inhibit)
O=C1c2ccccc2N2C(=O)c3ccccc3C2N1Cc1ccco1 (centres undefined)	none
COc1ccc2oc(=O)cc(C)c2c1	Fluor 339 460 2.62
CC(SCCc1ccccn1)C(=O)O (centres undefined)	none
Cc1ccc(N=c2oc3cc(O)ccc3cc2C(N)=O)cc1	Fluor 339 460 2.2
CCOC(=O)N1CCN(C(=O)c2ccc3c(=O)n(Cc4ccc(Cl)cc4)c(=S)[nH]c3c2)CC1	none
Cc1nc2oc3ccccc3c(=O)c2c(=O)n1Cc1ccccc1	none
CCOC(=O)N1CCN(C(=O)c2ccc3nc4ccc(Cl)cc4c(=O)n3c2)CC1	Fluor 339 460 4.9 (not shown: DPM-DC inhibit)
Cc1ccccc1OCCCCCn1ccnc1	none
N#Cc1nc(-c2ccco2)oc1NCCCN1CCOCC1	Fluor 339 460 3.64 (not shown: DPM-DC inhibit)
COc1ccc(-n2ccnc2SCC(=O)Nc2ccc(OC)cc2OC)cc1	none
COc1ccc(-c2c3c(=O)n(C)c(=O)n(C)c3cn2Cc2ccccn2)cc1	none
N#Cc1nc(-c2ccc(OCc3ccccc3)cc2)oc1N1CCOCC1	none
O=c1[nH]c2cc3c(cc2cc1CN(Cc1nnnn1CC1CCCO1)C1CCCCC1)OCO3 (centres undefined)	none
O=c1c2nnn(Cc3ccccc3)c2ncn1C/C=C/c1ccccc1	none
COc1ccccc1NC(=O)N(CCCN1CCOCC1)Cc1cc2cc3c(cc2[nH]c1=O)OCO3	Fluor 339 460 3.49
Clc1ccc(-c2nn3c(Cn4cnc5ccccc54)nnc3s2)c(Cl)c1	none
Cc1cc(C)c2c(N)c(C(=O)NCc3ccco3)sc2n1	Fluor 339 460 2.14 (not shown: DPM-DC inhibit)
Cc1cc(C)n(-c2nnc(C)c(=O)[nH]2)n1	none
COc1ccc(C2(CNC(=O)CCC(=O)O)CCCC2)cc1	none
OC(CNCCc1ccccc1)c1ccccc1 (centres undefined)	none
O=C1c2ccccc2C(=O)N1CCc1nc2ccccc2c(=O)n1CCCn1ccnc1	none
COc1cc(CN2CCC(C(=O)N3CCCC(C)C3)CC2)cc(Br)c1O (centres undefined)	none
O=C1Nc2ccccc2C(O)(C(=O)NC2CC2)N1c1ccc(Cl)c(Cl)c1 (centres undefined)	none
COCCN1C=C(C(=O)OC)C(c2cc(Br)c(OC)c(OC)c2)C(C(=O)OC)=C1	Fluor 339 460 2.26 (not shown: DPM-DC inhibit)
CCN(CC)c1ccc(C2C(C(=O)OCCOC)=C(C)NC3=C2C(=O)CCC3)cc1 (centres undefined)	none
CCOC(=O)N1CCN(C(=O)c2ccc3nc4ccsc4c(=O)n3c2)CC1	Fluor 339 460 2.2 (not shown: DPM-DC inhibit)
COc1ccc(-n2nnnc2SCC(=O)Nc2cccc(C)n2)cc1OC	none
CCSc1ccc2nnc(-c3cccc(F)c3)n2n1	none
c1ccn2c(SCc3ccc4c(c3)OCO4)nnc2c1	MK inhibit 48
CC(=O)Nc1c(-c2ccccc2)nc2ncccn12	Fluor 339 460 2.2 (not shown: DPM-DC inhibit)
CC(C)Cc1cc(C(=O)O)n[nH]1	Fluor 339 460 2
CC(Sc1ccc2nnc(-c3ccc(F)cc3)n2n1)C(=O)O (centres undefined)	none
CCCCc1c(C)c2ccc(OCC(C)=O)cc2oc1=O	Fluor 339 460 2.34 (not shown: DPM-DC inhibit)
COCC(C)n1c(COc2ccccc2F)nnc1SCc1c(C)noc1C (centres undefined)	Spn PMK inh 29.0
O=C(CN1CCN(c2ccccc2F)CC1)c1ccc2cc[nH]c2c1	Fluor 339 460 2.15 (not shown: DPM-DC inhibit)
COc1ccccc1NC(=O)N1CCN(c2cc(-c3ccccc3)nc3ncnn23)CC1	none
CCSc1nc2c(c(=O)[nH]1)C(c1ccccn1)C1=C(CC(C)(C)CC1=O)N2 (centres undefined)	Fluor 339 460 2.2 (not shown: DPM-DC inhibit)
Cn1c2ccccc2c2c(C(=O)O)cn(C3CCCC3)c(=O)c21	Fluor 339 460 2.13 (not shown: DPM-DC inhibit)
Cc1cc(=O)oc2cc(OC(C)C)ccc12	Fluor 339 460 2.13 (not shown: DPM-DC inhibit)
N#Cc1ccc(CSc2nnc(NC(=O)CN3C(=O)C4CC=CCC4C3=O)s2)cc1 (centres undefined)	none
COc1ccc(-c2cc(C(=O)Nc3cnn(Cc4ccccc4C)c3)no2)cc1OC	Fluor 339 460 2.4
Cc1nc2nc(-c3cccs3)cn2nc1C	Fluor 339 460 3.72 (not shown: DPM-DC inhibit)
COc1cc2cc(CN(Cc3cccnc3)C(=O)NCc3ccccc3)c(=O)[nH]c2cc1OC	Fluor 339 460 4.8 (not shown: DPM-DC inhibit)
Nc1ccc2oc(-c3cccc(Br)c3)nc2c1	Fluor 339 460 2 (not shown: DPM-DC inhibit)
CCCN(CCC)S(=O)(=O)c1ccc(C(=O)Nc2nnc(-c3cccc(OC)c3)o2)cc1	Fluor 339 460 2.1 (not shown: DPM-DC inhibit)
CC1CCCCC1n1c(=S)[nH]c2ccccc2c1=O (centres undefined)	none
c1ccc(-n2ncc3c(N4CCN(c5ccccn5)CC4)nc(N4CCCCCC4)nc32)cc1	none
C=C(C)Cn1c(COc2ccccc2)nnc1SCC(=O)O	DPM-DC inhibit active
Cc1cc(NCCN2CCOCC2)n2ncc(-c3ccccc3)c2n1	none
CCOC(=O)C1=C(C)NC2=C(C(=O)CCC2)C1c1ccsc1 (centres undefined)	Fluor 339 460 2.5
CS(=O)(=O)N(CC(=O)N1CCN(Cc2ccccc2)CC1)C1CCCCC1	none
COc1ccc(CCNS(=O)(=O)c2cccc(C(=O)O)c2)cc1OC	none
COc1ccccc1NC(=O)c1ccc(Br)o1	none
Cc1oc2c(O)c(O)ccc2c(=O)c1-c1ccccc1	Spn PMK inh 29
COC(=O)c1ccc(NC(=O)C23CCC(C)(C(=O)O2)C3(C)C)cc1 (centres undefined)	none
CC1CCN(S(=O)(=O)c2ccc3ncn(CC(=O)N(C)Cc4ccccc4)c(=O)c3c2)CC1	none
COc1cccc(OC)c1OCC(C)CNCC1CCCO1 (centres undefined)	MK inhibit 52
CC(C)c1nc(=S)n(-c2ccccc2)[nH]1	MK inhibit 44
Cc1c(OCc2nn[nH]n2)ccc2c3c(c(=O)oc12)CCC(C)C3 (centres undefined)	Fluor 339 460 3.83 (not shown: DPM-DC inhibit)
O=C(Cn1cccc1)N1CCN(C(c2ccccc2)c2ccccc2)CC1	none
CC(=O)NCCn1c(SCc2cc(=O)n3cc(Cl)ccc3n2)nc2ccccc2c1=O	Fluor 339 460 2.1, DPM-DC inhibit active
C/C=C(\C)CN1CCN(c2ccccc2F)CC1	MK inhibit 51.0
CC(=O)NC1C(=O)Nc2c1cccc2C(F)(F)F (centres undefined)	none
COc1ccc(-c2cc(C(=O)Nc3cc(C)n(Cc4ccc(Cl)cc4)n3)no2)cc1OC	Fluor 339 460 2.2
CSc1cccc(-n2cc(-c3ccc4c(c3)OCO4)[nH]c2=O)c1	none
CCOC(=O)CCc1c(C)c2ccc(OCC(=O)OC(C)C)cc2oc1=O	Fluor 339 460 3.69 (not shown: DPM-DC inhibit)
COCCCNC(=O)C1CCCN(C(=O)Nc2ccc(OC)cc2)C1 (centres undefined)	none
CCOC(=O)c1oc2nc(C(C)C)c3c(c2c1N)CCC3	Fluor 339 460 3.8 (not shown: DPM-DC inhibit)
CC1(C)CC(=O)C(/C=N/c2ncccc2C(=O)O)=C(O)C1	none
